Bioassay records: PubChem BioAssay, National Center for Advancing Translational Sciences (NCATS)
ELG1 genotoxic – induces genotoxicity in HEK293T cells with luciferase-tagged ELG1; Potency, µM (top dose mostly 46 µM), inactives show top-dose activity change, positive = activation, actives largely listed as activators; HEK293T ELG1-luciferase reporter, luminescence, 16 h; 330,000 compounds, 1.3% hits; further: % of control where 0% means no effect; nearly all actives have a fitted effect of over 60% in size
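16 hr compound incubation (37 °C, 5% CO2) of HEK293T cells carrying luciferase-tagged ELG1; luciferase then measured by ONE-Glo luminescence after 30 min at RT.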
p53 reactivator – mutant p53 re-activation in reporter cells | 320,000 compounds, 0.063% hits | H1299 p53-A138V BP100-luciferase reporter, luminescence, 24 h | Potency, µM (series often up to 92.2 µM), for inactives: at the top dose activity change, positive = activation, most hits filed as activators; further: % of control where 0% means no effect; nearly all actives have a fitted effect of over 45% in size
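p53-null H1299 cells stably carrying temperature-sensitive p53-A138V and a BP100-luciferase reporter were pinned with compounds (4-point, 1:5 series) and held 24 hrs at 37 deg C. Luminescence was read 10 min after detection reagent.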
FLuc modulator – inhibits or activates purified firefly luciferase, miR-21 counter-screen; P08659; purified FLuc, Km substrates, luminescence inhibition; Potency, µM (series often up to 57.5 µM), without a hit: at the highest dose activity change, negative = inhibition, usual class: inhibitors; 360,000 compounds, 6.9% hits;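 further: plate controls were vehicle for no effect and reference inhibitor for full effect; nearly all actives have a fitted effect of over 55% in size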
Target sequence (P08659 whole entry, looked up): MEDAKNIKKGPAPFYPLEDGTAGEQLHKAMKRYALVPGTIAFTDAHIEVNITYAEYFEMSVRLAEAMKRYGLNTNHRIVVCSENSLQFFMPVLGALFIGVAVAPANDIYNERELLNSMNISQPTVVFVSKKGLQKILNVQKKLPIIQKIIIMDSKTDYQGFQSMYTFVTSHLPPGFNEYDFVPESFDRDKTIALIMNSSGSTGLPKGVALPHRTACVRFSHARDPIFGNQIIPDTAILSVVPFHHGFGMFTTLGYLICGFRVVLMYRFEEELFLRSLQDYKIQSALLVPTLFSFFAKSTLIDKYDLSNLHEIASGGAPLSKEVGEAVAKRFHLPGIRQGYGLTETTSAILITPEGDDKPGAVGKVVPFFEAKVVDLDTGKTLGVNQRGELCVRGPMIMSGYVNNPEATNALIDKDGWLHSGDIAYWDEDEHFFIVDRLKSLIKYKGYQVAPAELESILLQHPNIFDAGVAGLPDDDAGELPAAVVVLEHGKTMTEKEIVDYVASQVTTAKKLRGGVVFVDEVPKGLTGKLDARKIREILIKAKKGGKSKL
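Biochemical qHTS of compounds, final roughly 60 µM downward over six points, against 10 nM purified firefly luciferase using Km concentrations of substrates (10 uM D-luciferin, 10 uM ATP) in Tris acetate pH 7.5 buffer; luminescence output.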
NPC1 promoter act – activates the NPC1 promoter | Huh7 NPC1 promoter luciferase reporter, 24 h | Potency, µM (top dose mostly 9.22 µM), inactives show at the top dose activation, actives largely listed as activators | 320,000 compounds, 2.4% hits | AID 485313; further: % of control where 0% means no effect; nearly all actives have a fitted effect of over 60% in size
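In 1536-well qHTS, Huh7 cells harboring an NPC1 promoter–luciferase construct received compound for 24 h; activation was quantified by luminescence following luciferase reagent addition.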
Rab9 prom act – Rab9 promoter activation; Huh7 Rab9 promoter-luciferase reporter, luminescence, 24 h; Potency, µM (titrated, usually from 9.22 µM), for inactives: at the highest dose activation, negative = inhibition, actives largely listed as activators; 320,000 compounds, 2.8% hits; further: % of control where 0% means no effect; nearly all actives have a fitted effect of over 60% in size
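Huh7 reporter line, Rab9 promoter upstream of luciferase. Compound exposure 24 h at 37 °C in reduced-serum medium with 10% FBS. Read-out: luminescence.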
SMN2 splice enh – increases expression of the SMN2 splice variant; HEK293 SMN2-luciferase splicing reporter, luminescence, 30-36 h; Potency, µM (titrated, usually from 46.1 µM), without a hit: top-dose activity change, positive = activation, usual class: activators; 210,000 compounds, 2.8% hits; AID 1458; further: % of control where 0% means no effect; nearly all actives have a fitted effect of over 55% in size
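qHTS luciferase splicing reporter: luminescence rises when SMN2 exon 7 is included in transfected HEK293 cells. Compound exposure lasted 30-36 h at 37C, with 4.5 mM final sodium butyrate as control, followed by a ONE-Glo read.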
Active calls of the source: *; ? = inconclusive; · = no result shown; [ ] = another dose, or the depositor's remark. Shown are actives, neighbours in structure and some others; about 7.3% of the full set was active somewhere. The call rests on the fitted dose curve; in most records, active means well fitted curve in the direction sought with a large enough effect; inconclusive means small, poorly fitted or top-dose-only effect, or another doubt; inactive means no such curve, though single readings can be large; an effect the other way counts as inactive or inconclusive. Potency means the concentration at half of the fitted maximal effect.

SMILES | ELG1 genotoxic | p53 reactivator | FLuc modulator | NPC1 promoter act | Rab9 prom act | SMN2 splice enh
CC(=O)NC1C(=O)N(CCN2CCOCC2)c2ccc(Cl)cc21 (stereo not drawn) | -1% | 1% | ? | -3% | 6% | ·
CCN=c1scc(C)n1/N=C/c1ccsc1 | ? | ? | 17µM* | 3.2µM* | 3.2µM* | ?
CC[C@]12c3[nH]c4cc(CCC(=O)N(C)C)ccc4c3CCN1C(=O)[C@@H](CC(=O)NCc1ccco1)C[C@@H]2C(=O)N1CCN(C(=O)C2CC2)CC1 | 6% | 4% | · | · | · | ·
COc1ccc(/C=N/NC(=S)Nc2cccc(C(=O)O)c2)cc1 | -6% | -7% | 1.7µM* | 2µM* | 1.8µM* | 13µM*
COC(=O)c1ccc(NC(=O)c2cc3sccc3n2C)cc1 | 0% | 12% | 11µM* | 19% | -17% | ·
CC(=O)Nc1cc2c(s1)c1cnn(Cc3ccccc3F)c(=O)c1n2C | · | · | 6% | 1% | -2% | ·
Cc1ccc2oc(C(=O)N(C)Cc3ccon3)c(C)c2c1 | 9.2µM* | 21% | 11µM* | 3.2µM* | 3.5µM* | ·
CC(=O)CCSc1ncnc2sc(-c3ccccc3)cc12 | -8% | -3% | 1% | 5% | 10% | ·
COc1ccc(CCNC(=O)COC(=O)Cn2cnc3c2c(=O)n(C)c(=O)n3C)cc1 | -3% | -7% | 2% | 0% | 2% | ·
CCCCCCCc1ccc(-c2ccc(O)cc2)nc1 | ? | 14% | 19µM* | ? | 3.2µM* | 14µM*
COCCCn1c(=O)c2sccc2n2c(CCCC(=O)Nc3ccc(F)c(F)c3)nnc12 | · | · | -4% | · | · | -3%
CCN(CC)c1ccc(/C=N/N2CCOCC2)cc1 | 7.3µM* | · | 8.5µM* | 3.5µM* | 3.2µM* | 22µM*
O=C(NCc1ccccc1)c1ccc(OC2CSC2)cc1 | 12% | 8% | -1% | 12% | 7% | -19%
O=C(Nc1ccc2c(c1)OCCO2)N1CCN(Cc2ccccc2)CC1 | 2% | 11% | 13µM* | ? | ? | 18%
NC(=O)c1ccc(NC(=O)Nc2ccc3c(c2)OCO3)cc1 | ? | ? | 24µM* | ? | ? | ·
CCOc1ccc(CCNC(=O)c2cn(CC)c3ccc(S(=O)(=O)N4CCc5ccccc5C4)cc3c2=O)cc1OCC | · | · | -10% | · | · | 1%
O=C(Nc1ccc2c(c1)OCO2)N1CCCC1 | 9% | 9% | -18% | 13% | 17% | ?
CCOC(=O)c1sc(-c2ccccc2)cc1NC(=O)Nc1ccccc1 | -2% | 4% | ? | -7% | -2% | -10%
CCN(CC)c1ccc2cc(C(=O)Nc3cccnc3N3CCOCC3)c(=O)oc2c1 | 6% | 6% | -17% | -2% | -2% | ·
CC(C)(C)c1ccc(C(=O)Nc2ccc(CC(=O)O)cc2)o1 | -7% | -10% | 4.3µM* | -15% | -19% | -28%
Cc1ccc(S(=O)(=O)n2nc(-c3ccco3)nc2SCc2ccccc2)cc1 | 15% | 24% | 24µM* | 18% | 22% | 16µM*
CCn1c(C)cc(C=C2C(=O)c3ccccc3C2=O)c1C | ? | 1% | 0.48µM* | ? | ? | ?
Cc1ccc(O)c(NC(=O)c2noc3c2CCc2ccccc2-3)c1 | 23µM* | 9% | 5% | ? | ? | -51%
Cn1ncc(C#N)c1NC(=O)C1CC(c2c(F)cccc2Cl)=NO1 (stereo not drawn) | -7% | -3% | -9% | 0% | -7% | 14%
COc1cc(SC)ccc1C(=O)Nc1nccs1 | ? | 1% | 0.6µM* | 0.89µM* | 0.56µM* | ·
SMILES | ELG1 genotoxic | p53 reactivator | FLuc modulator | NPC1 promoter act | Rab9 prom act | SMN2 splice enh
C=CCc1cccc(/C=N/NC(=O)c2ccccc2Br)c1O | ? | ? | ? | -4% | -3% | ·
CC(C)c1ccc(NC(=O)Nc2csc3c2CCCC3)cc1 | · | · | 4.8µM* | · | · | -30%
O=[N+]([O-])c1cc(/C=N\Nc2nc(-c3ccccc3)cs2)ccc1O | 1% | 3% | ? | -1% | -2% | -10%
COc1ccc2oc(=O)c(C(=O)Nc3ccc(C(=O)O)cc3)cc2c1 | · | · | 6.7µM* | · | · | -1%
COc1cccc2cc(C(C)=O)c(=O)oc12 | 2% | 9% | 3%[2.3 µM] | -1% | -1% | 11%
CC1CCCN(C(=O)COc2ccc(NC(=O)c3cccs3)cc2)C1 (stereo not drawn) | -3% | -1% | 9.5µM* | 13% | 13% | -20%
Clc1ccc(CSc2nnc(-c3ccc4c(c3)OCO4)o2)cc1 | 0% | 4% | ? | 3% | -2% | -10%
Cc1nn(C)c(C)c1CCC(=O)N1CCCC(C(=O)c2cccc(OC(C)C)c2)C1 (stereo not drawn) | 0% | 4% | -13% | 8% | 1% | ·
Cc1nc(NC2CCCCC2)c2nc(-c3ccccc3)n(C(C)CN(C)C)c2n1 (stereo not drawn) | · | · | · | · | · | -9%
O=C(CSc1nnc(COc2ccc(Cl)cc2Cl)o1)Nc1ccccn1 | 1% | 20% | ? | 1% | -3% | ·
c1nnc(-c2ccc3c(c2)OCO3)o1 | 1% | 14% | -5% | -1% | -1% | 0%
c1ccc(-c2nnc(-c3ccco3)o2)cc1 | 2.1µM* | ? | 21µM* | 3.2µM* | 3.2µM* | ·
CCOC(=O)C1(Cc2cccc(OC)c2)CCCN(C(=O)c2cc(C)on2)C1 (stereo not drawn) | ? | ? | 12µM* | ? | 3.2µM* | ·
COc1ccc(-n2ncc3c(N4CCCCC4)ncnc32)cc1 | 0.065µM* | -23% | 0.17µM* | -17% | ? | -111%
Cc1cc(Cl)c2oc(C(=O)N3CCN(C4CCS(=O)(=O)C4)CC3)c(C)c2c1 (stereo not drawn) | 6% | -3% | 2% | 0% | -1% | ·
O=C(N/N=C\C=C\c1ccc2c(c1)OCO2)c1cccnc1 | 4% | ? | 17µM* | 8% | 3% | -1%
O=C(CCc1ccccc1)Nc1ccncc1 | -6% | -1% | 0% | -4% | -5% | -20%
COc1ccc(C(=O)N2CCC3(CC2)CN(C(=O)NC(C)C)C3)cc1 | · | · | · | · | · | -2%
O=C1Cc2ccccc2C(=O)N1OCc1ccc(Cl)cc1Cl | 5% | -3% | 24µM* | 4% | 3% | 12%
Cc1ccc(S(=O)(=O)c2nnn3c2nc(NC(C)C)c2sccc23)cc1 | · | · | -1% | · | · | ·
Nc1ccc2c(c1)C/C(=C/c1ccco1)C2=O | 21µM* | ? | 0.6µM* | 2.8µM* | 2µM* | ?
COc1ccc(/C=N/Nc2nc(N3CCCCC3)nc(N3CCCCC3)n2)cc1[N+](=O)[O-] | -8% | 2% | -6% | -2% | -6% | -9%
CCN1CCN(C(=O)N[C@H](C(=O)N[C@@H]2C(=O)N3C(C(=O)O)=C(CSc4nnnn4C)CS[C@@H]23)c2ccc(O)cc2)C(=O)C1=O | · | · | · | · | · | 0%[20.6 µM]
N#CCCn1c(=O)c(-c2ccc(F)cc2)nc2cnc(Oc3cccc(Cl)c3)nc21 | · | · | · | · | · | 0%
Nc1nc(N)c2nn(-c3ccc(C(=O)O)cc3)nc2n1 | · | · | · | · | · | 3%[9.22 µM]
